Assay [1] addresses Cellular tumor antigen p53 (Homo sapiens) (UniProt P04637). The experiment in a line: Primary qHTS for small molecule compounds that upregulate eGFP-tagged delta133p53alpha (in N-terminal) cells. (AID 2060322).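 For activation: cells pre-induced with doxycycline then dosed without doxycycline; series mostly up to about 56 µM; 0% = DMSO vehicle and 100% = reference activator.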 Note: nearly all actives have a fitted effect of over 75% in size. Note: potency is the fitted concentration of half-maximal effect. The conditions noted are these: NCI-H358 eGFP-delta133p53alpha fluorescence, 24 h; activation: active compounds read high. The method in brief: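 NCI-H358 cells pre-induced 24 h with 10 ng/ml doxycycline for eGFP-delta133p53alpha, plated dox-free and exposed 24 h at 37C to titrated compounds. Fixed, Hoechst-stained; gated GFP peak intensity by laser scanning cytometry, normalized to DMSO (0%) and 57.5 uM 5-azacytidine (100%).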
Background: In qHTS, concentration-response curves come from the screen itself.

For assay [2], the target named is Aldehyde dehydrogenase, mitochondrial (Homo sapiens) (UniProt P05091). Kind of assay: qHTS for Inhibitors of the Aldehyde Dehydrogenase Family (ALDH2) Primary screen (AID 2061308).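 Note: plate controls were vehicle for no effect and reference inhibitor for full effect; nearly all actives have a fitted effect of over 55% in size.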
Assay [3] deals with Retinaldehyde dehydrogenase 3 (Homo sapiens) (UniProt P47895). The experiment in a line: qHTS for Inhibitors of the Aldehyde Dehydrogenase Family (ALDH1A3) Primary screen (AID 2061315).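 Note: plate controls were DMSO vehicle for no effect and reference inhibitor for full effect.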
Assay [4] addresses Aldehyde dehydrogenase 1A1 (Homo sapiens) (UniProt P00352). The experiment in a line: qHTS for Inhibitors of the Aldehyde Dehydrogenase Family (ALDH1A1) Confirmatory screens (AID 2061316). Note: % is set by controls: 0 for no effect and ±100 for the full control effect; nearly all actives have a fitted effect of over 65% in size.
Assay [5] is described as follows: BET inhibitor-based combinations targeting novel dependencies in MECOM-rearranged (r) AML: SET-2 cell line (AID 2202231).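 For viability: plate controls were DMSO treated cells for no effect and wells without cells for full effect.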 Note: nearly all actives have a fitted effect of over 35% in size. Note: potency is the fitted concentration of half-maximal effect. The conditions noted are these: SET-2 AML cells viability, CellTiter-Glo luminescence, 48 h; viability: active compounds read low, concentration not given here. A digest of the protocol:
(§1)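 Here, 11-point titrations of each agent were applied to 500 seeded cells and incubated 48 hr; CellTiter-Glo signal, scaled against DMSO and empty wells, was integrated as AUC, then Z-scored within the individual line.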
(ATP-based viability assays read luminescence as a measure of living cells.)

Assay [6] is described as follows: BET inhibitor-based combinations targeting novel dependencies in MECOM-rearranged (r) AML: OCI-AML3 cell line (AID 2202232). Note: nearly all actives have a fitted effect of over 35% in size. Note: potency is the fitted concentration of half-maximal effect. The conditions noted are these: Potency: OCI-AML3 viability. The method in brief: as §1
Assay [7] is described as follows: BET inhibitor-based combinations targeting novel dependencies in MECOM-rearranged (r) AML: MV-4-11 cell line (AID 2202233). Note: nearly all actives have a fitted effect of over 45% in size. Note: potency is the fitted concentration of half-maximal effect. A digest of the protocol:
(§2)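 Normalized to DMSO and empty-well controls, the luminescence data from CellTiter-Glo after 48 hr drug exposure were fitted across 11 concentrations. Reported metrics are area under the dose-response curve and its Z-transformed form.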

Assay [8] in a line: BET inhibitor-based combinations targeting novel dependencies in MECOM-rearranged (r) AML: HNT-34 cell line (AID 2202234). Note: nearly all actives have a fitted effect of over 35% in size. Note: potency is the fitted concentration of half-maximal effect. The method in brief:
as §2

The nature of assay [9]: BET inhibitor-based combinations targeting novel dependencies in MECOM-rearranged (r) AML: UCSD-AML1 cell line (AID 2202235).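 Note: series mostly up to about 46 µM; plate controls were DMSO vehicle wells for no effect and blank wells for full effect; nearly all actives have a fitted effect of over 40% in size.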 A digest of the protocol:
as §2

A short description of assay [10]: BET inhibitor-based combinations targeting novel dependencies in MECOM-rearranged (r) AML: AML-191 cell line (AID 2202236; note: nearly all actives have a fitted effect of over 35% in size; note: potency is the fitted concentration of half-maximal effect). A digest of the protocol: as §1
A short description of assay [11]: BET inhibitor-based combinations targeting novel dependencies in MECOM-rearranged (r) AML: AML-194 cell line (AID 2202237;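 note: plate controls were vehicle wells for no effect and wells without cells for full effect; nearly all actives have a fitted effect of over 40% in size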). A digest of the protocol:
as §1

Inconclusive results are not listed. Unmarked numbers belong to inactive results. Active and inactive are the calls of the source. Calls come from the whole dose curve; as a rule, active = well fitted curve in the direction sought with a large enough effect; inconclusive = small, poorly fitted or top-dose-only effect, or another doubt; inactive = no such curve, though single readings can be large; an effect the other way counts as inactive or inconclusive.

Cellular tumor antigen p53 (Homo sapiens), sequence (P04637 whole entry, looked up): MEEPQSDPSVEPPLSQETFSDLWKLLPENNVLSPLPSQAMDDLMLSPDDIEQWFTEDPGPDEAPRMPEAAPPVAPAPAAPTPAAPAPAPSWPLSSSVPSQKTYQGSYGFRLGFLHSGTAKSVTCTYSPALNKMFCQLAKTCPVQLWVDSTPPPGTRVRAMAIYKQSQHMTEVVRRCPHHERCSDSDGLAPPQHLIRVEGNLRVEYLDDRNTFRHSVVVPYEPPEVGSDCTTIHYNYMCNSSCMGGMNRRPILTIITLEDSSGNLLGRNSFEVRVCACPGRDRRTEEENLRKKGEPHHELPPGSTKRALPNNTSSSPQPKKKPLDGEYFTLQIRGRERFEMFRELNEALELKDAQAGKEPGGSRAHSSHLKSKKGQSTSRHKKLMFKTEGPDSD

Turning to `CC1=CCC(C(C)(C)O[C@@H]2O[C@H](CO[C@@H]3O[C@@H](C)[C@H](O)[C@@H](O)[C@H]3O)[C@@H](O)[C@H](O)[C@H]2O)CC1` (stereo not given in full), the activation in assay [1] was -6.11%. The Potency result in assay [2] and in assay [3] was “inactive” each time.

Regarding `O=C(CSc1nc2ccccc2c(=O)n1-c1ccccc1)Nc1ccc2c(c1)CCC2`, the activation in [1] is 5.67%. For the same molecule, the Potency entry in assay [2] and in [3] was “inactive” throughout.

On to `CC(=O)O[C@@H]1C[C@]2(C)[C@@]3(CCC4[C@@]5(C)CC[C@H](O[C@@H]6O[C@H](C(=O)O)[C@@H](O)[C@H](OC7OC(CO)C(O)C(O)[C@H]7O[C@@H]7O[C@@H](C)[C@H](O)[C@@H](O)[C@H]7O[C@@H]7OC[C@](O)(CO)[C@H]7O)[C@H]6OC6OC(CO)C(O)C(O)C6O)C(C)(C)C5CC[C@]42C)OC[C@@]12CCC(C)(C)CC23` (stereo not given in full), for which the activation in assay [1] was -16%. The activity change, negative = inhibition was 9.13% [at 11.2 µM] in assay [2] and 6.07% [at 11.2 µM] in assay [3].

In the case of `C/C(=C\CO)CC/C=C(\C)C(=O)O[C@H]1[C@H](OC2OC=C(C(=O)O)C3CCC(C)(O)C23)O[C@H](CO)[C@@H](O)[C@@H]1O` (stereo not given in full), the activation in assay [1] is -22.3%. Besides, the Potency result in assay [2] and in assay [3] was “inactive” each time.

Consider `C[C@H]1CC(=O)C2=C(C1)C(O)C(O)[C@@]1(O)[C@H]2C(=O)c2cccc(O)c2[C@@H]1O` (stereo not given in full), for which the activation in [1] is 3.05%. The Potency entry in assay [2] and in assay [3] was “inactive” each time.

Take `C[C@@H]1O[C@@H](O[C@H]2[C@@H]3C=CO[C@@H](O[C@@H]4O[C@H](CO)[C@@H](O)[C@H](O)[C@H]4O)[C@@H]3[C@@]3(CO)O[C@@H]23)[C@H](OC(=O)/C=C/c2ccc(O)cc2)[C@H](O)[C@H]1O`: the activation in assay [1] is 6.87%. The Potency result in [2] and in [3] was “inactive” throughout.

Regarding `CCC(O)C(C)C1CCC(C(C)C(=O)O)O1` (stereo not given), in [1], the activation was 13.4%. Also, the Potency result in [2], in assay [3] and in assay [4] was “inactive” in each case.

On to `COc1cc(/C=C/C(=O)O[C@@H]2C[C@@](O)(C(=O)O)C[C@@H](O)[C@@H]2O)ccc1O`, for which the activation in [1] was -1.53%. Moreover, the Potency result in assay [2] and in assay [3] was “inactive” each time.

For the molecule `COc1cc2c(Nc3ccc(NC(=O)c4ccccc4)cc3)ncnc2cc1OCCCN1CCOCC1`, the activation in assay [1] was 32.6%. The Potency result in assay [2], in assay [3] and in assay [9] was “inactive” each time. The Potency in [5] was 26.3 µM (active); in [6], 18.6 µM (active); in [7] it was 1.66 µM (active); in assay [8], 1.32 µM (active); in assay [10], 20.9 µM (active).

In general, viability refers to a read-out of living cells in per cent, often relative to untreated cells. For the molecule `Clc1cc2c(NC3CCCC3)nnc(-c3ccncc3)c2cc1Cl`, the activation in assay [1] is -9%. For the same molecule, the Potency entry in assay [2], in assay [3], in assay [7], in assay [8], in [9] and in [10] was “inactive” each time. In addition, in [11], the Potency entry is “inactive”. In addition, the viability in assay [5] is 112%. Besides, the Potency in assay [6] is 0.468 µM (active).

Regarding `NCCOc1cc(C(=O)Nc2cc(OCCN)c3ccccc3n2)nc(C(=O)Nc2cc(OCCN)c3ccccc3n2)c1`, the figures for the Potency in assay [1] and in assay [7] were 0.193 µM (active) and 16.6 µM (active), respectively. The Potency result in [2], in [3] and in assay [6] was “inactive” each time. In addition, the viability in [5] is 78%.
